Data taken from the OligoGym collection.
Further: reference of the scale not given here.

These sequences were tested against RABGEF1 (assay: pooled miR-30 sensor sort-seq; sequence = guide strand). Settings: shRNA.
TTCATTAACAGGGACACACAGC gave a sensor-assay potency score (higher = more potent) of -0.293.
TTCACTGTGGTAACCTTGCGGG gave a sensor-assay potency score (higher = more potent) of -0.0581.
With TTGAATGGCAAGATCTTTCTTC the sensor-assay potency score (higher = more potent) was 0.743.
Sequence TTCTTCAATGCTTAGATCCCTT has a sensor-assay potency score (higher = more potent) of -0.412.
Sequence TTTCTTTTCTTCAAACTTGGAG has a sensor-assay potency score (higher = more potent) of -0.131.
With TTATACATTTGCTTGACGCCTA the sensor-assay potency score (higher = more potent) was 0.54.
TTTCAGAGTCAATAGCTGCTAA gave a sensor-assay potency score (higher = more potent) of -0.257.

These sequences were tested against RAD18 in the same assay as above. Settings: shRNA.
For TATAAATAGAAAATCTATCTGT, the sensor-assay potency score (higher = more potent) was 0.122.
TTTTCTAGCCTGATCCACCAGA was tested, and the sensor-assay potency score (higher = more potent) was -0.673.
Sequence TTTTGTGAACAGAACTTCTGAG has a sensor-assay potency score (higher = more potent) of 0.451.
Sequence TTTCCTTCTTCTCTTCGCGTGA has a sensor-assay potency score (higher = more potent) of -0.0825.
With TTCTGTGTCTTGAAGATCGTTT the sensor-assay potency score (higher = more potent) was 0.506.
In the case of TACTTTGACAGCAAGATTCTTT, the sensor-assay potency score (higher = more potent) was 0.474.
Sequence TTTTCTTTTATCAACAACTCTG has a sensor-assay potency score (higher = more potent) of 0.0462.
Work on TTTCATTGAGTTTACTAGCTTC yielded a sensor-assay potency score (higher = more potent) of 0.211.
TTTGTGAACAGAACTTCTGAGG was tested, and the sensor-assay potency score (higher = more potent) was -0.395.
In the case of TTTATCAACAACTCTGATGTAG, the sensor-assay potency score (higher = more potent) was 1.04.
For TAGAATTTAGCATCTTTCCTTG, the sensor-assay potency score (higher = more potent) was -0.0135.

These sequences were tested against RAD54L in the same assay as above. Settings: shRNA.
In the case of TTGCACTCTGGACTCTGGCGTA, the sensor-assay potency score (higher = more potent) was -0.761.
TTCTTTTGACCATCTCGCCAGA gave a sensor-assay potency score (higher = more potent) of -0.96.
TTGACCATCTCGCCAGACCCGG gave a sensor-assay potency score (higher = more potent) of -1.03.
TTGATTGGTTAGCTGACTCAAA showed a sensor-assay potency score (higher = more potent) of -0.506.
TTAACAAAATGTACCAAGCTGA gave a sensor-assay potency score (higher = more potent) of -0.415.
With TTCTTAATGGACATCGTGCCAT the sensor-assay potency score (higher = more potent) was -0.43.
TTGTCTCAGAAACCTCTTGTAT showed a sensor-assay potency score (higher = more potent) of -1.26.
For TCTTGTATAACTCAGTCTGAAG, the sensor-assay potency score (higher = more potent) was -1.48.
For TTCATGCTGACTGCTGTCCAGA, the sensor-assay potency score (higher = more potent) was -1.19.
For TTACAAAGCTTCTTTAGCGAGG, the sensor-assay potency score (higher = more potent) was -0.517.
For TTCTTGATGATTTTCTCCCAGA, the sensor-assay potency score (higher = more potent) was -0.985.
TAGATATAGCAAGTCTTCTTTT was tested, and the sensor-assay potency score (higher = more potent) was -1.02.

Each sequence was assayed against RAD9A in the same assay as above. Settings: shRNA.
For TTTACAGTGACAGCCAGCTGGG, the sensor-assay potency score (higher = more potent) was -1.03.
Work on TTAATGAATCAATAGCAGCGTC yielded a sensor-assay potency score (higher = more potent) of -0.585.
Sequence TACAGTGACAGCCAGCTGGGGC has a sensor-assay potency score (higher = more potent) of -0.774.
Work on TGTGCTGTGAGCCTGGAGCTGA yielded a sensor-assay potency score (higher = more potent) of -0.559.
With TTTTTCCACCGTCTTCTCCAGC the sensor-assay potency score (higher = more potent) was -1.2.
TTCATCAGGATCTTACAGCGCA showed a sensor-assay potency score (higher = more potent) of 0.0418.
With TGAATCAATAGCAGCGTCCAGT the sensor-assay potency score (higher = more potent) was -0.732.
In the case of TCATTGGCAAAGTCGTCCGGGT, the sensor-assay potency score (higher = more potent) was -0.913.
In the case of TCAAGTTTGCTGACTCTGCAAA, the sensor-assay potency score (higher = more potent) was -0.678.
Work on TTCCTTAGGAAGGTGAGCCTGA yielded a sensor-assay potency score (higher = more potent) of 0.111.
